# PubChem BioAssay (EPA / NIEHS)
# Active and inactive are the calls of the source. The calls were made as follows: active = hit-call score of the fitted dose curve at least 0.9, where 1 is the maximum; inactive = score below 0.9.
# Test: Tanguay_ZF_120hpf_AXIS: Oregon State University Tanguay Lab 120 Hour Post-fertilization zebrafish Assay for Axial Malformation (AID 2284398)
# Experimental: Tanguay_ZF_120hpf is a whole embryo, multiplexed endpoint assay using zebrafish larvae exposed for 120 hours post fertilization on a 96-well plate.Tanguay_ZF_120hpf_AXIS is one of one assay component(s) measured or calculated from the Tanguay_ZF_120hpf assay. It is designed to make measurements of zebrafish development as detected with brightfield microscopy of developing zebrafish embryos.Data from the assay component Tanguay_ZF_120hpf_AXIS was analyzed into 1 assay endpoints. This assay endpoint, Tanguay_ZF_120hpf_AXIS, was analyzed in the positive analysis fitting direction relative to DMSO as the negative control and baseline of activity. Using a type of morphology reporter, gain-of-signal activity can be used to understand changes in developmentals as they relate to the whole embryo. To generalize the intended target to other relatable targets, this assay endpoint is annotated to the zebrafish development intended target family, where the subfamily is body axis morphogenesis.
# Zebrafish husbandry: Tropical 5D wild-type adult zebrafish were housed in at an approximate density of 1000 per 100 gallon tank at the Sinnhuber Aquatic Research Laboratory, Oregon State University, Corvallis, OR. Each tank was kept at standard laboratory conditions of 28C on a 14-h light/10-h dark photoperiod in fish water consisting of reverse osmosis water supplemented with a commercially available salt (Instant Ocean). Spawning funnels were placed into the tanks the night prior, and embryos were collected and staged. To increase bioavailability, the chorion was enzymatically removed using pronase (63.6mg/ml, >/= 3.5U/mg, Sigma-Aldrich: P5147) at 4 hours post fertilization (hpf) using a custom automated dechorionator.Chemical exposures: Six hpf dechorionated embryos were placed 1 embryo per well in a 96-well plate prefilled with 90 ul of EM using automated embryo placement systems (AEPS). Ten microliters of each row of dilution plate 2 was added to 2 exposure plates. The final DMSO concentration used was 0.64% (vol/vol). Thirty-two embryos were also exposed to 5uM trimethyltin chloride (positive control). Plates were sealed to prevent evaporation and foil covered to reduce light exposure and kept in a 28C incubator. Embryos were statically exposed until 120 hpf. At 24 hpf, embryos were assessed for photomotor response using a custom photomotor response analysis tool (PRAT) and for developmental toxicity endpoints (MO24: mortality at 24 hpf, DP: developmental progression, SM: spontaneous movement, and NC: notochord distortion). At 120 hpf, locomotor activity was measured using Viewpoint Zebralab and assessed for 13 endpoints. Zebrafish acquisition and analysis program (ZAAP), a custom program designed to inventory, acquire, and manage zebrafish data, was used to collect developmental endpoints as either present or absent (i.e., binary responses were recorded). If mortality occurred for an embryo (at either 24 or 120 hpf), the non-mortality endpoints were not measured.
Structure (SMILES),outcome,AC50
NC(=O)C(F)(F)C(F)(F)C(F)(F)F,inactive,
CNS(=O)(=O)C(F)(F)C(F)(F)C(F)(F)C(F)(F)C(F)(F)C(F)(F)C(F)(F)C(F)(F)F,inactive,
NC(O)(C(F)(F)F)C(F)(F)F,inactive,
CCN(CCO)S(=O)(=O)C(F)(F)C(F)(F)C(F)(F)C(F)(F)C(F)(F)C(F)(F)C(F)(F)C(F)(F)F,inactive,
FC(F)(F)C(F)(F)C(F)(F)C(F)(F)C(F)(F)C(F)(F)CC[Si](Cl)(Cl)Cl,inactive,
O=C(O)CCC(F)(F)C(F)(F)C(F)(F)F,inactive,
CCOC(=O)CC(=O)C(F)(F)C(F)(F)F,inactive,
NC(=O)C(F)(F)C(F)(F)C(F)(F)C(F)(F)C(F)(F)C(F)(F)C(F)(F)F,inactive,
NS(=O)(=O)C(F)(F)C(F)(F)C(F)(F)C(F)(F)C(F)(F)C(F)(F)F,inactive,
C[Si](Cl)(Cl)CCC(F)(F)C(F)(F)C(F)(F)C(F)(F)C(F)(F)C(F)(F)F,inactive,
NC(=O)C(F)(F)C(F)(F)C(F)(F)C(F)(F)C(N)=O,inactive,
O=C(O)C(F)(F)C(F)(F)C(F)(F)OC(F)(F)F,inactive,
OCC(O)CC(F)(F)C(F)(F)C(F)(F)C(F)(F)F (configuration not stated),inactive,
O=C(O)C(F)(F)C(F)(F)C(F)(F)OC(F)(C(F)(F)F)C(F)(F)F,inactive,
O=C(O)CCC(F)(F)C(F)(F)C(F)(F)C(F)(F)C(F)(F)C(F)(F)C(F)(F)F,inactive,
OCC(O)CC(F)(F)C(F)(F)C(F)(F)C(F)(F)C(F)(F)C(F)(F)C(F)(F)C(F)(F)F (configuration not stated),,6.61 µM (active)
CO[Si](C)(CCC(F)(F)C(F)(F)C(F)(F)C(F)(F)C(F)(F)C(F)(F)F)OC,inactive,
FC(F)(F)C(F)(F)C(F)(F)CC1CO1 (configuration not stated),inactive,
C=CC(=O)OCC(F)(F)C(F)(F)C(F)(F)C(F)(F)C(F)(F)C(F)(F)C(F)(F)C(F)F,inactive,

Structure (SMILES),outcome,AC50
C=CC(=O)OCC(F)(F)C(F)(F)C(F)(F)COC(=O)C=C,inactive,
OCC(F)(F)C(F)(F)C(F)(F)C(F)(F)C(F)(F)C(F)(F)CO,inactive,
COC(F)(C(F)F)C(F)(F)F (configuration not stated),inactive,
NC(=O)C(F)(F)C(F)(F)C(F)(F)C(F)F,inactive,
CN(C(=O)C(F)(F)C(F)(F)C(F)(F)F)[Si](C)(C)C,inactive,
O=S(=O)(O)CCC(F)(F)C(F)(F)C(F)(F)C(F)(F)F,inactive,
OCC(F)(F)C(F)(F)C(F)(F)CO,inactive,
C=CC(=O)OCCC(F)(F)C(F)(F)C(F)(F)C(F)(F)F,inactive,
O=C(O)C(F)(F)C(F)(F)C(F)(F)C(=O)O,inactive,
O=S(=O)(Cl)C(F)(F)C(F)(F)C(F)(F)C(F)(F)C(F)(F)C(F)(F)C(F)(F)C(F)(F)F,inactive,
OC(O)C(F)(F)C(F)(F)F,inactive,
O=C(F)C1(F)C(F)(F)C(F)(F)C(F)(F)C(F)(F)C1(F)F,inactive,
O=S(=O)(O)CCC(F)(F)C(F)(F)C(F)(F)C(F)(F)C(F)(F)C(F)(F)C(F)(F)C(F)(F)F,inactive,
FC(F)(F)C(F)(F)C(F)(F)C(F)(F)C(F)(F)C(F)(F)C(F)(F)CCI,inactive,
OCCCCC(F)(F)C(F)(F)C(F)(F)C(F)(F)F,inactive,
O=S(=O)(OCC(F)(F)F)C(F)(F)C(F)(F)C(F)(F)C(F)(F)F,inactive,
OCCCC(F)(F)C(F)(F)C(F)(F)C(F)(F)C(F)(F)C(F)(F)C(F)(F)C(F)(F)F,inactive,
OCC(F)(F)C(F)(F)C(F)(F)C(F)(F)C(F)(F)C(F)(F)C(F)(F)C(F)(F)CO,inactive,
